# In the supplement of paper PMC8728848:
# This excerpt belongs to a sample that is enriched for the strongest signals.
# How the values were obtained:
# Experiment in all cases: glycan array binding signal (z-score within array); higher = stronger binding
# Details in all cases: glycan notation: IUPAC condensed, linker removed
# [1] = biological target: Fuc(a1-2)Gal(b1-3)[Fuc(a1-4)]GlcNAc(b1-2)Man(a1-3)[Fuc(a1-2)Gal(b1-3)[Fuc(a1-4)]GlcNAc(b1-2)Man(a1-3)]Man(b1-4)GlcNAc(b1-4)GlcNAc
# Procedure, shortened: (§1)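 The binding signal is a Z-score computed within each array and averaged over linkers. Arrays of the same protein sequence at different concentrations or buffers were also averaged together. Data originate from 3228 arrays in the Consortium for Functional Glycomics database, kept only where the protein sequence was available.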
# [2] = biological target: Fuc(a1-2)Gal(b1-4)GlcNAc(b1-2)Man
# Procedure, shortened: as §1
# [3] = biological target: Fuc(a1-2)[Gal(a1-3)]Gal(b1-4)GlcNAc(b1-2)Man
# Procedure, shortened: as §1
# [4] = biological target: Fuc(a1-2)[Gal(a1-4)]Gal(b1-4)GlcNAc
# Procedure, shortened: as §1
# [5] = biological target: Fuc(a1-2)[GalNAc(a1-3)]Gal(b1-4)GlcNAc(b1-6)GalNAc
# Procedure, shortened: as §1
# [6] = biological target: Fuc(a1-3)[Gal(b1-4)]GlcNAc(b1-6)GalNAc
# Procedure, shortened: as §1
# [7] = biological target: Gal(a1-3)Gal(b1-3)GlcNAc(b1-2)Man
# Procedure, shortened: as §1
# [8] = biological target: Gal(a1-4)Gal(b1-3)GlcNAc(b1-2)Man(a1-3)[Gal(a1-4)Gal(b1-3)GlcNAc(b1-2)Man(a1-6)]Man(b1-4)GlcNAc(b1-4)GlcNAc
# Procedure, shortened: as §1
# [9] = biological target: Gal(b1-3)GlcNAc(a1-3)Gal(b1-4)GlcNAc
# Procedure, shortened: as §1
# [10] = biological target: Gal(b1-3)GlcNAc(b1-2)Man(a1-3)[GlcNAc(b1-4)][Gal(b1-3)GlcNAc(b1-2)Man(a1-6)]Man(b1-4)GlcNAc(b1-4)GlcNAc
# Procedure, shortened: as §1
# [11] = biological target: Gal(b1-3)GlcNAc(b1-3)Gal(b1-4)Glc
# Procedure, shortened: as §1
# [12] = biological target: Gal(b1-3)GlcNAc(b1-3)Gal(b1-4)GlcNAc(b1-3)Gal(b1-4)GlcNAc(b1-2)[Gal(b1-3)GlcNAc(b1-3)Gal(b1-4)GlcNAc(b1-3)Gal(b1-4)GlcNAc(b1-6)]Man(a1-6)[Gal(b1-3)GlcNAc(b1-3)Gal(b1-4)GlcNAc(b1-3)Gal(b1-4)GlcNAc(b1-2)Man(a1-3)]Man(b1-4)GlcNAc(b1-4)[Fuc(a1-6)]GlcNAc
# Procedure, shortened: as §1
# [13] = biological target: Gal(b1-4)GlcNAc(b1-2)Man(a1-3)Man(b1-4)GlcNAc(b1-4)GlcNAc
# Procedure, shortened: as §1
# [14] = biological target: Gal(b1-4)GlcNAc(b1-2)[Gal(b1-4)GlcNAc(b1-4)]Man(a1-3)[Gal(b1-4)GlcNAc(b1-2)[Gal(b1-4)GlcNAc(b1-6)]Man(a1-6)]Man(b1-4)GlcNAc(b1-4)GlcNAc
# Procedure, shortened: as §1
# [15] = biological target: Gal(b1-4)GlcNAc(b1-3)Gal(b1-4)GlcNAc(b1-2)Man(a1-3)[Gal(b1-4)GlcNAc(b1-3)Gal(b1-4)GlcNAc(b1-2)Man(a1-6)]Man(b1-4)GlcNAc(b1-4)GlcNAc
# Procedure, shortened: as §1
# [16] = biological target: Gal(b1-4)GlcNAc(b1-3)Gal(b1-4)GlcNAc(b1-3)Gal(b1-4)GlcNAc(b1-2)Man(a1-3)[Gal(b1-4)GlcNAc(b1-3)Gal(b1-4)GlcNAc(b1-3)Gal(b1-4)GlcNAc(b1-2)Man(a1-6)]Man(b1-4)GlcNAc(b1-4)GlcNAc
# Procedure, shortened: as §1
# [17] = biological target: Gal(b1-4)GlcNAc(b1-3)Gal(b1-4)GlcNAc(b1-3)Gal(b1-4)GlcNAc(b1-3)Gal(b1-4)GlcNAc(b1-3)Gal(b1-4)GlcNAc(b1-2)Man(a1-3)[Gal(b1-4)GlcNAc(b1-3)Gal(b1-4)GlcNAc(b1-3)Gal(b1-4)GlcNAc(b1-3)Gal(b1-4)GlcNAc(b1-3)Gal(b1-4)GlcNAc(b1-2)Man(a1-6)]Man(b1-4)GlcNAc(b1-4)[Fuc(a1-6)]GlcNAc
# Procedure, shortened: as §1
# [18] = biological target: Gal(b1-4)GlcNAc(b1-3)Gal(b1-4)GlcNAc(b1-3)Gal(b1-4)GlcNAc(b1-3)Gal(b1-4)GlcNAc(b1-3)Gal(b1-4)GlcNAc(b1-2)[Gal(b1-4)GlcNAc(b1-3)Gal(b1-4)GlcNAc(b1-3)Gal(b1-4)GlcNAc(b1-3)Gal(b1-4)GlcNAc(b1-3)Gal(b1-4)GlcNAc(b1-6)]Man(a1-6)[Gal(b1-4)GlcNAc(b1-3)Gal(b1-4)GlcNAc(b1-3)Gal(b1-4)GlcNAc(b1-3)Gal(b1-4)GlcNAc(b1-3)Gal(b1-4)GlcNAc(b1-2)Man(a1-3)]Man(b1-4)GlcNAc(b1-4)[Fuc(a1-6)]GlcNAc
# Procedure, shortened: as §1
# [19] = biological target: Gal(b1-4)GlcNAc(b1-3)Gal(b1-4)GlcNAc(b1-3)Gal(b1-4)GlcNAc(b1-3)Gal(b1-4)GlcNAc(b1-3)Gal(b1-4)GlcNAc(b1-3)Gal(b1-4)GlcNAc(b1-2)Man(a1-3)[Gal(b1-4)GlcNAc(b1-3)Gal(b1-4)GlcNAc(b1-3)Gal(b1-4)GlcNAc(b1-3)Gal(b1-4)GlcNAc(b1-3)Gal(b1-4)GlcNAc(b1-3)Gal(b1-4)GlcNAc(b1-2)Man(a1-6)]Man(b1-4)GlcNAc(b1-4)GlcNAc
# Procedure, shortened: as §1
# [20] = biological target: Gal(b1-4)GlcNAc(b1-3)Gal(b1-4)GlcNAc(b1-6)[Gal(b1-3)]GalNAc
# Procedure, shortened: as §1
# [21] = biological target: Gal(b1-6)Gal
# Procedure, shortened: as §1
# [22] = biological target: Gal4S6S(b1-4)GlcNAc
# Procedure, shortened: as §1
# [23] = biological target: Gal6S(b1-3)GlcNAc
# Procedure, shortened: as §1
# [24] = biological target: GalNAc3S(b1-4)[Fuc(a1-3)]GlcNAc
# Procedure, shortened: as §1
binder,measurement,setting,value
Pbx1 (Cryptococcus neoformans) (protein) ATTKCLVSGDQDSINNALALGGEGTTVTLCPGSVHRLNSSIIFTAPSQTLTTLGNPKDRNRAMLVVDGEDLACAIRADCKQCSHAMIRSLVIDGNRPQLLRIPKGDALIEVGNAESQTVRDCKLYEPRGWSALHFREGDERQCRFGHIVDNEIGPCGEEWDDEYDSMDETKPLWGNPRADGISLACKDSIVERNVVYDATDGAIVLFGSAGSTVKNNHVYARTRVILGGINLVDYEPWDGDYTNVKVHHNHLYALGRYFKVGIVIGPASWSDDTESVVHSASVTDNEFSGGYWGYGIVVASAKNFEVLRNKVIWDGEQGVARFSGVPGSRCPKAPENGKPTAFLINRGSAKGIFQDDFVNGEVQHIICLNPDQDPPYKPWRFRDSPEAIAAKQAENPTANSAFDSRIAEALVSYQMSLLNSMDAMTQKVEHLTNPIVDDALPFVHEHERAEADKKARQEASRKEKESGNKDVDMLNVKVEELEKSGRRLKKALDGLKSDFEGLSGRLKKSADENKPIIETIFVTSQNLLLGATSQQN,glycan array binding signal (z-score),[1],2.82
same,glycan array binding signal (z-score),[2],-0.654
same,glycan array binding signal (z-score),[3],-0.203
same,glycan array binding signal (z-score),[4],0.002
same,glycan array binding signal (z-score),[5],0.252
same,glycan array binding signal (z-score),[6],2.34
same,glycan array binding signal (z-score),[7],1.04
same,glycan array binding signal (z-score),[8],2.14
same,glycan array binding signal (z-score),[9],-0.304
same,glycan array binding signal (z-score),[10],0.415
same,glycan array binding signal (z-score),[11],-0.533
same,glycan array binding signal (z-score),[12],15
same,glycan array binding signal (z-score),[13],-0.195
same,glycan array binding signal (z-score),[14],0.072
same,glycan array binding signal (z-score),[15],2.91
same,glycan array binding signal (z-score),[16],2.41
same,glycan array binding signal (z-score),[17],5.6
same,glycan array binding signal (z-score),[18],4.38
same,glycan array binding signal (z-score),[19],1.03
same,glycan array binding signal (z-score),[20],2.33
same,glycan array binding signal (z-score),[21],-0.233
same,glycan array binding signal (z-score),[22],-0.366
same,glycan array binding signal (z-score),[23],0.304
same,glycan array binding signal (z-score),[24],0.766
